In US20040191812, “Target-dependent transcription using deletion mutants of N4 RNA polymerase” (published 2004):

What was measured:
[1] = molecular target: T1, N4 mini-vRNAP (His-tagged) (Bacteriophage N4, UniProt Q859P9 SEQ:34-1143); assay: filter; two orders of magnitude reduction; conditions: tags: N-terminal hexahistidine (pBAD); label: 32P end-label; hairpin, 8 bp stem; ssDNA; [none]
T1 chain: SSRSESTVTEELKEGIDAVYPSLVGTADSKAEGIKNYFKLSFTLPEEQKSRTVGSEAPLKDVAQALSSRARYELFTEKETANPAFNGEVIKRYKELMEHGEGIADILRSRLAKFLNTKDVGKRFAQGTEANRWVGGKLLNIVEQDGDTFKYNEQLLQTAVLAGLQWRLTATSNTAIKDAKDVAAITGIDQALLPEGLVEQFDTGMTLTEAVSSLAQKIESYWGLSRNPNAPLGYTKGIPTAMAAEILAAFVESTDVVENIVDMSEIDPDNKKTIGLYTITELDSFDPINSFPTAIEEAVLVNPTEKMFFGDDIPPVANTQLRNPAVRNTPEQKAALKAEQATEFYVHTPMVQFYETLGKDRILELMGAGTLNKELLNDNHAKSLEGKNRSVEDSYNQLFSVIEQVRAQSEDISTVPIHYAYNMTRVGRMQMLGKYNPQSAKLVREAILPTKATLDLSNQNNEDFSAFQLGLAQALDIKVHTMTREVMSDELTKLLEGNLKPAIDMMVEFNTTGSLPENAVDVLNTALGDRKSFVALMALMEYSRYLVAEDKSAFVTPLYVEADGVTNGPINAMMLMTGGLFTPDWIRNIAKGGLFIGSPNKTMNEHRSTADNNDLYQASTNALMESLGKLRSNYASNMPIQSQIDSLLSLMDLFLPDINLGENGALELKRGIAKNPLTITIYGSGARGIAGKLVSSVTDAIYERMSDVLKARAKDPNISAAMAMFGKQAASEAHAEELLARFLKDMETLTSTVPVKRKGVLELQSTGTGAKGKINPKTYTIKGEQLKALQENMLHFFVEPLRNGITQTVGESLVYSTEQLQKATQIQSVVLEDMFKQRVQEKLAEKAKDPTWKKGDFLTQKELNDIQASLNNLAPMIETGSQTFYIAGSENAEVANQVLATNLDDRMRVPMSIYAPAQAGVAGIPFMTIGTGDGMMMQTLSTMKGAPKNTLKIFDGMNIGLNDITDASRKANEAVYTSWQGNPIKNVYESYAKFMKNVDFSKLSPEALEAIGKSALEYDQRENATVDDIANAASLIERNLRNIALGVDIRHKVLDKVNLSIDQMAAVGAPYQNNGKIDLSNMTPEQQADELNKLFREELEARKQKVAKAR

[2] = molecular target: T1, N4 mini-vRNAP (His-tagged); assay: filter; further one order of magnitude reduction; conditions: tags: N-terminal hexahistidine (pBAD); label: 32P end-label; hairpin; ssDNA; [none]

Sequence	binding signal [1]	binding signal [2]
TCCAAAAGAAGCGGAGCTTCTTT	~100 fold lower affinity than wild type	
TCCAAAAGAAGCGGAGCTTCTTTTG		~1000 fold lower affinity than wild type
